Values joined by “and” are separate entries in the source; they are usually repeats but may differ in a detail not shown here. Identical values can stand only once. About 2,000 (36%) of roughly 5,500 compounds were called active. Another 18% or so got no clear call; they are omitted. Rule as the data show it: active = normalized growth mostly below about 0.91 (no sharp cut-off); inconclusive = no clear call, values can overlap the other calls; inactive = mostly above about 0.92. The list shows a part of the results.
Assay: chemical genetic growth profiling, strain panel (AID 1159580);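 also: tested at 20 µM; growth read once vehicle control cultures reached saturation at 30 °C; 1 = growth at the plate median or of vehicle wells; lower values mean less growth of the strain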
Conditions: S. cerevisiae deletion strains, growth OD

Measured: normalized growth

CC1CC[C@]2(NC1)O[C@H]1CC3C4CC[C@H]5C[C@@H](O)CC[C@]5(C)C4CC[C@]3(C)[C@H]1[C@@H]2C (stereo partly specified)
active: locus YAL021C, strain ccr4, active compounds read low 0.173 | locus YAL026C, strain drs2, active compounds read low 0.0682 | locus YAL030W, strain snc1, active compounds read low 0.0859 | locus YBL061C, strain skt5, active compounds read low 0.109 | locus YBR009C, strain hhf1, active compounds read low 0.0771 | locus YBR021W, strain FUR4, active compounds read low 0.272 | locus YBR023C, strain chs3, active compounds read low 0.102 | locus YBR171W, strain sec66, active compounds read low 0.159 | locus YBR229C, strain ROT2, active compounds read low 0.107 | locus YBR231C, strain swc5, active compounds read low 0.167 | locus YBR279W, strain paf1, active compounds read low 0.143 | locus YCL011C, strain gbp2, active compounds read low 0.0814 | locus YCL016C, strain dcc1, active compounds read low 0.103 | locus YCL029C, strain bik1, active compounds read low 0.0809 | locus YCL061C, strain MRC1, active compounds read low 0.103 | locus YCL069W, strain vba3, active compounds read low 0.0775 | locus YCR088W, strain abp1, active compounds read low 0.111 | locus YDL005C, strain med2, active compounds read low 0.104 | locus YDL035C, strain GPR1, active compounds read low 0.0845 | locus YDL040C, strain nat1, active compounds read low 0.164 | locus YDL074C, strain BRE1, active compounds read low 0.148 | locus YDL101C, strain DUN1, active compounds read low 0.0938 | locus YDL185W, strain tfp1, active compounds read low 0.0599 | locus YDL192W, strain arf1, active compounds read low 0.0839 | locus YDR001C, strain nth1, active compounds read low 0.108 | locus YDR069C, strain doa4, active compounds read low 0.386 | locus YDR101C, strain arx1, active compounds read low 0.104 | locus YDR137W, strain rgp1, active compounds read low 0.534 | locus YDR159W, strain sac3, active compounds read low 0.11 | locus YDR162C, strain NBP2, active compounds read low 0.0587 | locus YDR195W, strain ref2 0.225 | locus YDR297W, strain sur2, active compounds read low 0.102 | locus YDR318W, strain mcm21, active compounds read low 0.0797 | locus YDR334W, strain swr1, active compounds read low 0.0978 | locus YDR335W, strain msn5, active compounds read low 0.101 | locus YDR388W, active compounds read low 0.0652 | locus YDR392W, strain spt3, active compounds read low 0.0848 | locus YDR502C, strain sam2, active compounds read low 0.0839 | locus YEL003W, strain gim4, active compounds read low 0.0733 | locus YEL037C, strain rad23, active compounds read low 0.197 | locus YEL061C, strain CIN8 (second series), active compounds read low 0.0698 | locus YER015W, strain faa2, active compounds read low 0.118 | locus YER016W, strain bim1, active compounds read low 0.102 | locus YER110C, active compounds read low 0.135 | locus YER111C, strain swi4, active compounds read low 0.0988 | locus YER155C, strain BEM2 (second series), active compounds read low 0.113 | locus YER155C, strain BEM2, active compounds read low 0.0788 | locus YER167W, strain BCK2, active compounds read low 0.0623 | locus YFR010W, strain ubp6, active compounds read low 0.375 | locus YGL078C, strain dbp3, active compounds read low 0.124 | locus YGL086W, strain mad1, active compounds read low 0.073 | locus YGL167C, strain pmr1, active compounds read low 0.319 | locus YGL173C, strain kem1, active compounds read low 0.442 | locus YGL227W, strain vid30, active compounds read low 0.0819 | locus YGL240W, strain doc1, active compounds read low 0.257 | locus YGL248W, strain PDE1, active compounds read low 0.0587 | locus YGL253W, strain hxk2, active compounds read low 0.0659 | locus YGR135W, strain pre9, active compounds read low 0.0764 | locus YGR229C, strain SMI1, active compounds read low 0.0768 | locus YGR252W, strain gcn5, active compounds read low 0.211 | locus YHR013C, strain ard1, active compounds read low 0.136 | locus YHR027C, strain rpn1, active compounds read low 0.324 | locus YHR030C, strain SLT2, active compounds read low 0.142 | locus YHR079C, strain IRE1 (second series), active compounds read low 0.0949 | locus YHR079C, strain IRE1, active compounds read low 0.54 | locus YHR094C, strain hxt1, active compounds read low 0.0761 | locus YHR129C, strain ARP1, active compounds read low 0.0658 | locus YHR142W, strain chs7, active compounds read low 0.0852 | locus YHR200W, strain rpn10, active compounds read low 0.103 | locus YIL066C, strain RNR3, active compounds read low 0.0618 | locus YIL073C, strain SPO22, active compounds read low 0.125 | locus YIL125W, strain kgd1, active compounds read low 0.102 | locus YIR030C, strain dcg1, active compounds read low 0.0851 | locus YJL092W, strain hpr5, active compounds read low 0.0924 | locus YJL095W, strain BCK1 (second series), active compounds read low 0.0627 | locus YJL095W, strain BCK1, active compounds read low 0.0635 and 0.17 | locus YJL115W, strain asf1, active compounds read low 0.113 | locus YJL129C, strain trk1, active compounds read low 0.102 | locus YJL134W, strain LCB3, active compounds read low 0.0651 | locus YJL154C, strain vps35, active compounds read low 0.156 | locus YJL164C, strain tpk1, active compounds read low 0.0795 | locus YJL166W, strain qcr8, active compounds read low 0.0744 | locus YJL168C, strain set2, active compounds read low 0.0986 | locus YJL187C, strain SWE1 (second series), active compounds read low 0.0801 | locus YJR043C, strain POL32, active compounds read low 0.0984 | locus YJR066W, strain TOR1, active compounds read low 0.471 | locus YKL009W, strain mrt4, active compounds read low 0.252 | locus YKL068W, active compounds read low 0.135 | locus YKL085W, strain MDH1 (second series), active compounds read low 0.0926 | locus YKL085W, strain MDH1, active compounds read low 0.0926 | locus YKL160W, strain elf1, active compounds read low 0.0907 | locus YKR001C, strain vps1, active compounds read low 0.0755 | locus YKR026C, strain gcn3, active compounds read low 0.223 | locus YKR091W, strain srl3, active compounds read low 0.12 | locus YLL001W, strain dnm1, active compounds read low 0.109 | locus YLL026W, active compounds read low 0.0788 | locus YLL041C, strain sdh2, active compounds read low 0.0915 | locus YLR027C, strain aat2, active compounds read low 0.0814 | locus YLR039C, strain RIC1, active compounds read low 0.229 | locus YLR058C, strain SHM2, active compounds read low 0.0708 | locus YLR102C, strain apc9, active compounds read low 0.0841 | locus YLR113W, strain HOG1, active compounds read low 0.557 | locus YLR221C, strain rsa3, active compounds read low 0.077 | locus YLR258W, strain gsy2, active compounds read low 0.0908 | locus YLR262C, strain YPT6 (second series), active compounds read low 0.323 | locus YLR268W, strain sec22, active compounds read low 0.0945 | locus YLR320W, strain mms22, active compounds read low 0.0887 | locus YLR330W, strain CHS5, active compounds read low 0.0602 | locus YLR342W, strain FKS1 (second series), active compounds read low 0.0855 | locus YLR342W, strain FKS1, active compounds read low 0.0932 | locus YLR357W, strain rsc2, active compounds read low 0.383 | locus YLR370C, strain arc18, active compounds read low 0.0901 | locus YLR371W, strain rom2, active compounds read low 0.0788 | locus YLR384C, strain iki3, active compounds read low 0.213 | locus YLR418C, strain cdc73, active compounds read low 0.141 | locus YML016C, strain PPZ1, active compounds read low 0.0661 | locus YML032C, strain rad52, active compounds read low 0.105 | locus YML120C, strain ndi1, active compounds read low 0.0802 | locus YML124C, strain tub3, active compounds read low 0.0853 | locus YMR058W, strain fet3, active compounds read low 0.113 | locus YMR078C, strain ctf18, active compounds read low 0.0791 | locus YMR125W, strain sto1, active compounds read low 0.102 | locus YMR129W, active compounds read low 0.0908 | locus YMR205C, strain PFK2, active compounds read low 0.124 | locus YMR223W, strain ubp8, active compounds read low 0.0843 | locus YMR231W, strain pep5, active compounds read low 0.106 | locus YMR263W, strain SAP30, active compounds read low 0.0847 | locus YMR307W, strain GAS1, active compounds read low 0.145 | locus YNL067W, strain RPL9B, active compounds read low 0.0797 | locus YNL071W, strain lat1, active compounds read low 0.0674 | locus YNL183C, strain NPR1, active compounds read low 0.561 | locus YNL209W, strain ssb2, active compounds read low 0.383 | locus YNL233W, strain BNI4, active compounds read low 0.0735 | locus YNL248C, strain rpa49, active compounds read low 0.101 | locus YNL250W, strain rad50, active compounds read low 0.104 | locus YNL271C, strain bni1, active compounds read low 0.103 | locus YNL298W, strain CLA4, active compounds read low 0.081 | locus YNL307C, strain MCK1, active compounds read low 0.0717 | locus YNL322C, strain KRE1 (second series), active compounds read low 0.131 | locus YNL322C, strain KRE1, active compounds read low 0.0664 | locus YNR049C, strain mso1, active compounds read low 0.0984 | locus YNR052C, strain pop2, active compounds read low 0.103 | locus YOL006C, strain TOP1, active compounds read low 0.15 | locus YOL147C, strain pex11, active compounds read low 0.0685 | locus YOR001W, strain rrp6, active compounds read low 0.105 | locus YOR061W, strain CKA2, active compounds read low 0.117 | locus YOR069W, strain VPS5, active compounds read low 0.0792 | locus YOR070C, strain gyp1, active compounds read low 0.0794 | locus YOR080W, strain dia2, active compounds read low 0.111 | locus YOR083W, strain WHI5, active compounds read low 0.198 | locus YOR106W, strain vam3, active compounds read low 0.143 | locus YOR136W, strain idh2, active compounds read low 0.0918 | locus YOR144C, strain elg1, active compounds read low 0.0753 | locus YOR184W, strain ser1, active compounds read low 0.0768 | locus YOR231W, strain MKK1, active compounds read low 0.573 | locus YOR265W, strain rbl2, active compounds read low 0.106 | locus YOR270C, strain vph1, active compounds read low 0.111 | locus YOR290C, strain snf2, active compounds read low 0.108 | locus YOR316C, strain cot1, active compounds read low 0.0772 | locus YPL051W, strain arl3, active compounds read low 0.182 | locus YPL078C, strain atp4, active compounds read low 0.0844 | locus YPL106C, strain sse1, active compounds read low 0.175 | locus YPL240C, strain hsp82, active compounds read low 0.084 | locus YPL241C, strain CIN2, active compounds read low 0.0689 | locus YPL256C, strain CLN2, active compounds read low 0.604 | locus YPR119W, strain clb2, active compounds read low 0.0896 | locus YPR141C, strain kar3, active compounds read low 0.176 | locus YPR163C, strain tif3, active compounds read low 0.0892 | locus YPR167C, strain met16, active compounds read low 0.0808 | strain wtn01, active compounds read low 0.0731
inactive: locus YOL012C, strain htz1 0.203

— PubChem BioAssay AID1159580 (chemical genetic matrix, 2015)
